Compound activity from PubChem.
CYP2C9 activ – activators of human CYP2C9; P11712; recombinant CYP2C9, luciferin-H conversion, luminescence; active compounds read high; factor 1 = untreated enzyme, 0 = blocked; activation factor at 5 µM; actives 1.4% (n = 96,000); AID 1024;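 active = activation factor of 2 or more for CYP2C9 at a 5 µM dose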;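 note: 0 = sulfaphenazole-blocked wells and 1 = vehicle-only wells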
CYP2C19 inh – blocks human cytochrome P450 2C19; P33261; actives 21% (n = 96,000); inhibition, % at 5 µM; CYP2C19 Supersomes, luciferin-H EGE luminescence, 30 min;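 active = CYP2C19 inhibition above a set limit at 5 µM in the primary screen, cut at about 50% in these data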;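 note: plate controls were negative control wells for no effect and 2.5 mM tranylcypromine positive control for full effect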
Target sequence (P33261 whole entry, looked up): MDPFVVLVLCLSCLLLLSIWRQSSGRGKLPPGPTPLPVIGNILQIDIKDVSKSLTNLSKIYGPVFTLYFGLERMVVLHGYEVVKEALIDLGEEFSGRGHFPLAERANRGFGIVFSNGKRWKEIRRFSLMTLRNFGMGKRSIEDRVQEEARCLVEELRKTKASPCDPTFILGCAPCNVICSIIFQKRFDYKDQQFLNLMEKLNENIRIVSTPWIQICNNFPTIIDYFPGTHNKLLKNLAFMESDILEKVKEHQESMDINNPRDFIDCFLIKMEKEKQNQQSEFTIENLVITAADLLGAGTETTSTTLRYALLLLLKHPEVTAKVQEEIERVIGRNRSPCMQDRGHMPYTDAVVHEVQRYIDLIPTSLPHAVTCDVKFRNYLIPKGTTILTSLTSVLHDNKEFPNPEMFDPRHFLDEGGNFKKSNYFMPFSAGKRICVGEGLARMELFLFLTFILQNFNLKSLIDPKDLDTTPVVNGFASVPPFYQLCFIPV
CYP2C9 inhib – inhibitors of human CYP2C9. inhibition, % at 5 µM. actives 20% (n = 96,000). P11712. CYP2C9 Supersomes, luciferin-H conversion, luminescence;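 active = blocking of liver enzyme CYP2C9 beyond about 50% at 5 µM, limit read from the data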
CYP2C19 activ – increases human CYP2C19 enzyme activity; P33261; 96,000 tested, under 10 active; AID 1025; activation factor at 5 µM; recombinant CYP2C19, luciferin-H EGE luminescence; active compounds read high; 0 = fully inhibited enzyme, 1 = untreated enzyme;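 active = activation factor of at least 2 at 5 µM in the primary screen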;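 note: 0 = wells with 2.5 mM tranylcypromine and 1 = vehicle-only wells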
Starred values were filed as active, the others as inactive. Rows were chosen to be rich in hits. Some 31% of all compounds tested hit in one or more screens of this group.

SMILES	CYP2C9 activ	CYP2C19 inh	CYP2C9 inhib	CYP2C19 activ
COC(=O)c1c(NS(=O)(=O)Cc2ccccc2)sc2c1CCCC2	0	92.8*	95.5*	0.1
O=C(c1cccc(Cl)c1Cl)N1CCN(c2ccccn2)CC1	0.5	45.3	46.4	0.5
COc1ccc(NC(=O)c2ccccc2NC(=O)C2CCCO2)cc1 (stereo not drawn)	0.2	50.2*	80.0*	0.5
Cc1ccccc1OC(C)C(=O)NC1CCCC1 (stereo not drawn)	0.6	74.2*	41.6	0.3
COc1ccc(C2CC(C(F)(F)F)n3nc(CO)c(Cl)c3N2)cc1OC (stereo not drawn)	0	77.3*	98.3*	0.2
CC(=O)c1ccc(NS(=O)(=O)Cc2ccc(Cl)cc2)cc1	0.2	74.3*	76.8*	0.3
C[N+](C)(C)CCCC(=O)c1ccc2c(c1)OCO2	0.9	8.8	6.6	0.9
C=CCn1c(CNc2ccc(C)cc2)nnc1SCC(=O)N/N=C/c1ccc(O)cc1	1	14.2	-1.6	0.9
COc1ccc(S(=O)(=O)N2CCC(N3CCN(c4ccccc4)CC3)CC2)cc1	1	15.2	4.0	0.8
COc1ccc(C2C(C(=O)Nc3ccccn3)=C(C)Nc3ncnn32)c(OC)c1 (stereo not drawn)	0.6	-2.2	38.4	1
Cc1cc(C)c2oc(-c3cccc(NC(=O)c4ccc(F)cc4)c3)nc2c1	1.1	-11.9	-10.3	1.1
O=C(CCNC(=O)Cn1cnc2ccccc2c1=O)NCC1COc2ccccc2O1 (stereo not drawn)	0.7	13.6	28.1	0.9
COc1ccc(-c2csc(Nc3ncccc3C)n2)cc1OC	0.8	7.3	22.4	0.9
CC(=O)Nc1ccc(OCC(=O)c2ccc(C)cc2C)cc1	1	72.2*	-2.4	0.3
O=C(Cc1c(C(=O)O)[nH]c2ccccc12)NCCN1CCN(c2cccc(Cl)c2)CC1	0.9	-1.6	13.2	1
CSc1ccc(/C=N/NC(=O)c2cccc(O)c2)cc1	0.8	37.9	24.8	0.6
O=C(COC(=O)C1CCN(S(=O)(=O)c2cccs2)CC1)c1cc2ccccc2o1	0.8	8.7	18.7	0.9
CCOc1ccc(-n2cc(C(=O)N3CCC(C)CC3)c3cc(OC)c(OC)cc3c2=O)cc1	0.8	16.2	20.4	0.8
CCOC(=O)CSC1=C(C#N)C(c2ccc(F)cc2)C(C(C)=O)=C(C)N1 (stereo not drawn)	0.5	41.5	51.1*	0.6
O=C(NCC1COc2ccccc2O1)C1C2C=CC3(CN(Cc4ccccc4Cl)C(=O)C13)O2 (stereo not drawn)	0.9	10.5	9.8	0.9
CC1(C)NC(=O)N(CC(O)CN2C(=O)CCC2=O)C1=O (stereo not drawn)	1.2	-8.5	-21.8	1.1
c1ccc2oc(SCc3cn4ccccc4n3)nc2c1	1.1	48.7	-9.6	0.5
CCOC(=O)C1=C(C)NC(SCC(=O)OC)=C(C#N)C1c1ccc(C(=O)OC)cc1 (stereo not drawn)	0	96.6*	95.9*	0
CCOC(=O)C1=C(C)NC(C)=C(C(=O)OCC)C1C(=O)O	1	0.7	1.2	1
COc1ccc(/C=C/C(=O)NNc2c(F)c(F)cc(F)c2F)cc1OC	0.7	15.8	31.0	0.8
SMILES	CYP2C9 activ	CYP2C19 inh	CYP2C9 inhib	CYP2C19 activ
Cc1ccc(C2C3=C(CCCC3=O)Nc3nc(SCC(=O)NCc4ccco4)[nH]c(=O)c32)cc1 (stereo not drawn)	1	-15.5	0.7	1.2
CCc1cccc(CC)c1NC(=O)CN1CCN(c2ccccc2)CC1	0.2	65.6*	82.8*	0.3
CC1Cc2nc(SCC(=O)N3CCc4ccccc43)n(C)c(=O)c2S1 (stereo not drawn)	0.1	26.5	93.1*	0.7
O=C(NCC1CCCO1)c1csc2c1CCCC2 (stereo not drawn)	1.5	0.4	-47.4	1
CCN(C1CCCCC1)S(=O)(=O)c1ccc(S(=O)(=O)NCc2ccncc2)cc1	0	83.8*	100.1*	0.2
CN1CCN(C(c2cccc(C(F)(F)F)c2)c2nnnn2C(C)(C)C)CC1 (stereo not drawn)	0.9	4.2	13.7	1
Cc1c(C(=O)NCc2cccnc2)oc2ccc(S(=O)(=O)N3CCC4(CC3)OCCO4)cc12	0.7	15.7	28.2	0.8
O=C(Nc1ccc2nccnc2c1)c1cnccn1	1	51.0*	2.2	0.5
COCCNC(=O)CN(c1ccc(C)cc1)S(=O)(=O)c1ccc(SC)cc1	0.2	97.6*	76.9*	0
Cn1c(C(=O)N2CCc3ccccc3C2)cc2c(=O)n3ccccc3nc21	0.5	65.8*	49.1	0.3
Cn1cnc(S(=O)(=O)N2CCc3ccccc32)c1	1.3	-4.2	-25.1	1
CCOC(=O)c1ccc(N2C(=O)C(O)=C(C(C)=O)C2c2ccccn2)cc1 (stereo not drawn)	0.5	-6.2	51.7*	1.1
O=c1c2ccccc2c(C=NCCc2ccccc2)c(O)n1Cc1ccccc1	0.2	48.0	77.0*	0.5
Cc1sc(NC(=O)CSc2nnc(-c3ccccc3)o2)c(C#N)c1C	0.6	41.6	37.5	0.6
Cc1cc(C)nc(SCC(=O)Nc2ccccc2[N+](=O)[O-])n1	1.1	25.8	-9.9	0.7
CC(NC(N)=O)C12CC3CC(CC(C3)C1)C2 (stereo not drawn)	0.9	30.7	13.6	0.7
CC(/C=C(\NC(=O)c1ccccc1)C(=O)N=Nc1c(O)[nH]c2ccc(C)cc12)=C\c1ccccc1	0.5	16.3	52.9*	0.8
COc1ccc(S(=O)(=O)n2nc(C)cc2C)c(C)c1C	2.4*	31.3	-142.5	0.7
O=C(c1cc2ccccc2o1)c1cccs1	0.5	48.9	50.8*	0.5
Cc1cccc(NC(=O)CN(C)S(=O)(=O)c2cccs2)c1	0.6	79.8*	37.9	0.2
COc1ccc(C)cc1S(=O)(=O)N(C)CC(=O)Nc1ccc2c(c1)OCO2	0.1	58.0*	85.9*	0.4
CC(=O)Nc1ccc(S(=O)(=O)Nc2nc3ccc(C)cc3s2)cc1	0.6	31.4	40.1	0.7
O=C(N/C(=C/c1ccco1)C(=O)N1CCCCC1)c1cccs1	1.2	-20.5	-23.4	1.2
Cn1nnc2cc(C(=O)NC3CCCCC3)ccc21	1	2.5	-3.8	1
CCSc1nccc(-c2nn(-c3ccc(C)cc3)ccc2=O)n1	0.4	46.4	63.4*	0.5
SMILES	CYP2C9 activ	CYP2C19 inh	CYP2C9 inhib	CYP2C19 activ
COc1ccc(C(=O)NCC(=O)OC2CCCCC2=O)cc1 (stereo not drawn)	1	80.6*	-0.1	0.2
[O-][n+]1c2c(c3c4non(O)c4ccc31)CCCC2	0.6	22.4	38.4	0.8
C/C(=C\C(=O)c1ccc(C)cc1)Nc1ccc(N2CCOCC2)cc1	1	-0.6	-4.0	1
c1ccc(-c2n[nH]c(-c3ccccn3)n2)nc1	0.9	67.2*	13.8	0.3
O=[N+]([O-])c1cccc(-c2nc(-c3ccncc3)no2)c1	0.5	95.0*	53.1*	0.1
COC(=O)CCn1nnc(-c2cccs2)n1	1	77.9*	-2.4	0.2
Cc1nnc(C)c2c(C)n(Cc3ccc4c(c3)OCO4)c(C)c12	0.8	39.8	17.9	0.6
